Source: PubChem BioAssay (EPA / NIEHS)
Activity calls are given as the source filed them. How the source made its calls: active means hit-call score of the fitted dose curve at least 0.9, where 1 is the maximum; inactive means score below 0.9.

What follows are molecules tested on Cytochrome P450 3A4 (Homo sapiens) (UniProt P08684) (assay: LTEA_HepaRG_CYP3A4: Life Technologies and Expression Analysis (LTEA) Assay for CYP3A4 using HepaRG (AID 2283487)). Conditions: mRNA level, 48 h; actives raise or lower the signal.
Procedure: LTEA_HepaRG is a cell based, multiplexed-readout assay that uses HepaRG, a human liver cell line, with measurements taken at 48 hours after chemical dosing on a 96-well plate.LTEA_HepaRG_CYP3A4 is one of 102 assay component(s) measured in the LTEA HepaRG cell culture assay. It is a marker of NR mediated metabolism.Data from the assay component LTEA_HepaRG_CYP3A4 was analyzed into 1 endpoint. This assay endpoint, LTEA_HepaRG_CYP3A4, was analyzed with bidirectional fitting relative to DMSO as the negative control and baseline of activity. Using a type of inducible reporter, measures of mRNA induction for gain or loss-of-signal activity can be used to understand regulation of transcription factor activity. To generalize the intended target to other relatable targets, this assay endpoint is annotated to the cyp intended target family, where the subfamily is xenobiotic metabolism.
A total of 1060 chemcials from the ToxCast library were tested in eight-point concentration-response experiments. Cell culture and cytotoxicity assays were conducted at Thermo Fisher Scientific's Custom Services facility (Madison, WI). A single lot of human HepaRG cells (Thermo Fisher Scientific, Frederick, MD) was used for the cell culture experiments. 96-well format collagen type I coated plates of human HepaRG cells were prepared using established methods. Briefly, cryopreserved HepaRG cells were thawed, plated at a density of approximately 100,000 cells/well in HepaRG Thaw, Plate, and General Purpose media (HPRG770, Thermo Fisher Scientific), and incubated for 48 hours. 0.5% DMSO was selected as vehicle control to balance the requisite need of DMSO in HepaRG cultures to maintain differentiation (for example, baseline metabolism, proportions of hepatocytes vs. cholangiocytes), while enabling further hepatic receptor pathway activation (for example, PXR and CAR) in response to chemical exposure. 48 hours after plating, the culture medium was replaced with HepaRG Serum-Free Incudtion Media. Cells were exposed to each test chemical in duplicate and maintained in CO2 incubators for another 48 hours. Chemical plates were thawed to room temperature and 200x concentrations of treatment groups were prepared. 8-point conentration-reponse curves were made with the highest exposure at 100 uM, followed by half-log dilutions, all in 0.5% DMSO. Each test plate contained variouse controls, induction positive controls (1mM phenobarbital), cytotoxicity positive controls ([…] aflatoxin B1), vehicle controls (0.5% DMSO), and total lysis controls (0.5% DMSO). Cell morphology images were taken using an Essen IncuCyte FLR automated microscope, with six 96-well plates imaged in about 24 minutes. Images were captured and exported and JPEG files. Spent culture media was transfered to black-well plates for the LDH assay, and remaining media was sorted at -80 C for later use. Cells were treated with RLT buffer and frozen until shipped for gene expression analysis. Total RNA was isolated from the cell suspension in 75 uL of Buffer RLT (Qiagen, Germantown, MD 20874) by Quintiles/Expression Analysis (Durham, NC) using a custom isolation procedure. Total RNA from each plate well was transferred to a preamplification plate. Fluidigm's 96.96 Dynamic ArrayTM (Fluidigm, Amsterdam, the Netherlands) technology was used for gene expression analyses by quantitative reverse transcription polymerase chain reaction (qRT-PCR, performed by Quintiles/Expression Analysis, Durham, NC)89. Standard TaqManTM Assays (Applied Biosystems/ThermoFisher Scientific, Foster City, CA) were used to assess the expression of 93 genes selected based on their selectivity and sensitivity to important hepatic receptors known to be modulated by environmental chemicals; importance in human hepatocyte functionality; and hepatotoxicity. […]

Chain of Cytochrome P450 3A4 (Homo sapiens) (P08684 whole entry, looked up): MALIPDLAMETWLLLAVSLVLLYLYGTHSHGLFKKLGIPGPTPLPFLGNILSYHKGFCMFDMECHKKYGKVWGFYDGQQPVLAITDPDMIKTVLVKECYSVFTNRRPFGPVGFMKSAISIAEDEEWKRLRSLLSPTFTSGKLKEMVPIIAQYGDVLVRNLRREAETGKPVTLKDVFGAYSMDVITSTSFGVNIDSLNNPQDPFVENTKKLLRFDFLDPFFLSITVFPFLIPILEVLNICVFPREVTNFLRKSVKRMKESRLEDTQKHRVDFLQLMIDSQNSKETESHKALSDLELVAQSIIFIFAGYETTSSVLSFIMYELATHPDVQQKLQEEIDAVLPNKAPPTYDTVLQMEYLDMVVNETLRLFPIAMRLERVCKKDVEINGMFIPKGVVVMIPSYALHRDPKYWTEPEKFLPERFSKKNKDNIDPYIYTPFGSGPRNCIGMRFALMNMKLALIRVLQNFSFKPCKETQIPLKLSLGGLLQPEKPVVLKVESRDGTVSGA

SMILES	AC50	outcome
CNC(=O)Oc1ccccc1OC(C)C	0.594 µM (active)	
Oc1ccc(Cl)cc1Cc1ccccc1		inactive
CCCN(CCC)c1c([N+](=O)[O-])cc(C(F)(F)F)cc1[N+](=O)[O-]		inactive
Clc1ccccc1-c1nnc(-c2ccccc2Cl)nn1	9.38 µM (active)	
CCOCN(C(=O)CCl)c1c(C)cccc1CC		inactive
Cc1[nH]c(=O)n(C(C)(C)C)c(=O)c1Cl		inactive
O=C(O)CCCOc1ccc(Cl)cc1Cl		inactive
CNC(=O)CSP(=S)(OC)OC		inactive
O=[N+]([O-])c1c(Cl)c(Cl)c(Cl)c(Cl)c1Cl		inactive
CCCN(CCOc1c(Cl)cc(Cl)cc1Cl)C(=O)n1ccnc1	36.2 µM (active)	
CCc1ccc(C(=O)NN(C(=O)c2cc(C)cc(C)c2)C(C)(C)C)cc1	3.75 µM (active)	
CC1(C)C(C=C(Cl)Cl)C1C(=O)OC(C#N)c1ccc(F)c(Oc2ccccc2)c1 (stereo not given)	10.9 µM (active)	
N#CN		inactive
CCN(CC)C(=O)SCc1ccc(Cl)cc1	9.92 µM (active)	
OCCOc1ccccc1		inactive
N#Cc1c(Cl)c(Cl)c(Cl)c(C#N)c1Cl	19 µM (active)	
C[C@H]1[C@H](c2ccc(Cl)cc2)SC(=O)N1C(=O)NC1CCCCC1	90 µM (active)	
C#CCN1C(=O)COc2cc(F)c(N3C(=O)C4=C(CCCC4)C3=O)cc21	3.65 µM (active)	
CCC(C)Nc1c([N+](=O)[O-])cc(C(C)(C)C)cc1[N+](=O)[O-] (stereo not given)	6.12 µM (active)	
O=S(=O)(O)C(F)(F)C(F)(F)C(F)(F)C(F)(F)C(F)(F)C(F)(F)C(F)(F)C(F)(F)F		inactive

SMILES	AC50	outcome
CC[C@H](C)[C@H]1O[C@]2(C=C[C@@H]1C)C[C@@H]1C[C@@H](C/C=C(\C)[C@@H](O[C@H]3C[C@H](OC)[C@@H](O[C@H]4C[C@H](OC)[C@@H](O)[C@H](C)O4)[C@H](C)O3)[C@@H](C)/C=C/C=C3\CO[C@@H]4[C@H](O)C(C)=C[C@@H](C(=O)O1)[C@]34O)O2 (tested in a mixture with another compound)	10 µM (active)	
CC(C)N(C(=O)COc1nnc(C(F)(F)F)s1)c1ccc(F)cc1		inactive
CC(C)OC(=O)Nc1cccc(Cl)c1		inactive
CCC(C)(C)C(=O)OC1=C(c2ccc(Cl)cc2Cl)C(=O)OC12CCCCC2	25 µM (active)	
CC(C)(C)C(O)/C(=C\c1ccc(Cl)cc1Cl)n1cncn1 (stereo not given)	84.5 µM (active)	
COP(=O)(OC)OC=C(Cl)Cl		inactive
CNC(=O)/C=C(\C)OP(=O)(OC)OC		inactive
O=C(NC(=O)c1c(F)cccc1F)Nc1ccc(OC(F)(F)C(F)OC(F)(F)F)c(Cl)c1 (stereo not given)		inactive
O=C(O)COc1ccc(Cl)cc1Cl		inactive
O=C(Nc1ccccc1)Nc1cnns1		inactive
CN1CSC(=S)N(C)C1		inactive
O=S1OCC2C(CO1)C1(Cl)C(Cl)=C(Cl)C2(Cl)C1(Cl)Cl (stereo not given)	11.7 µM (active)	
COP(=S)(OC)Oc1ccc([N+](=O)[O-])cc1		inactive
CCOC1Oc2ccc(OS(C)(=O)=O)cc2C1(C)C (stereo not given)	11.8 µM (active)	
COc1nn(CSP(=S)(OC)OC)c(=O)s1		inactive
CC1(c2ccc(Oc3ccccc3)cc2)OC(=O)N(Nc2ccccc2)C1=O (stereo not given)	26.2 µM (active)	
CCC(C)(NC(=O)c1cc(Cl)c(C)c(Cl)c1)C(=O)CCl (stereo not given)	88.2 µM (active)	
O=C1c2ccccc2C(=O)N1SC(Cl)(Cl)Cl		inactive
Oc1cc(Cl)ccc1Oc1ccc(Cl)cc1Cl		inactive
CNC(=O)Oc1cccc(N=CN(C)C)c1		inactive
